Source: PubChem BioAssay (National Center for Advancing Translational Sciences (NCATS))
D1 PAM: Potentiators of Human D1 Dopamine Receptor: qHTS; D(1A) dopamine receptor (Homo sapiens), P21728; HEK293 TREx D1 cells, calcium flux, dopamine EC20 potentiation; potentiation, % at 10 µM; 360,000 tested, 0.036% active; AID 504651, 2011; in the data active means potentiation above about 30%
DRD3 agonist: qHTS of D3 Dopamine Receptor Agonist: qHTS | D3R DiscoveRx beta-arrestin cells, luminescence, 90 min | max activation, % | 410,000 tested, 0.58% active; in the data active means max activation above about 30%
Target sequence (P35462 whole entry, looked up): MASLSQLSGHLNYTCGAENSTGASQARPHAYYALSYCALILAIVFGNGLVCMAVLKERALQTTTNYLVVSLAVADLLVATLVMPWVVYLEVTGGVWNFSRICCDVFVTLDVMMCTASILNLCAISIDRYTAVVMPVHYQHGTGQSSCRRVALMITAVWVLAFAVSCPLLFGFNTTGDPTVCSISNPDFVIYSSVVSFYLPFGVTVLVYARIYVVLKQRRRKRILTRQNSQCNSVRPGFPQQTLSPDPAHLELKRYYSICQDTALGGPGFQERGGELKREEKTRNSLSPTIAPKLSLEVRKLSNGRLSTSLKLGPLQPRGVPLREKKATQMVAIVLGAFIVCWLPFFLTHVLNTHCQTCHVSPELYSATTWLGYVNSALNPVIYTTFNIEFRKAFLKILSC
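Agonist-mode cell screen: cells plated at 1500/well and incubated overnight at 37 °C, then exposed to library compounds for 90 min at 37 °C. Detection reagent was added for 30–60 min at room temperature, and luminescence was read.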
D1 agonist: Allosteric Agonists of the Human D1 Dopamine Receptor: qHTS; D(1A) dopamine receptor (Homo sapiens), P21728; 360,000 tested, 1% active; HEK293 T-REx D1 cells, calcium flux, agonist mode; activation, % at 2 µM; in the data active means activation above about 30%
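Tetracycline-induced HEK293 TREx D1 cells, force-coupled to calcium signalling, were dye-loaded with a no-wash calcium kit. Compound was pin-added after a 10 s baseline. Fluorescence was read kinetically at 1 cycle/s for 180 s, with calcium rises flagged as agonism.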
D1 antagonist: Antagonist of Human D 1 Dopamine Receptor: qHTS; 360,000 tested, 3.2% active; activity change, negative = inhibition, % at 10 µM; D(1A) dopamine receptor (Homo sapiens), P21728; HEK293 TREx D1 cells, calcium flux, dopamine EC80; stronger effect = lower value; in the data active means activity change below about -30%
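Tetracycline-induced HEK293 T-REx cells with force-coupled D1 receptor were loaded with a no-wash calcium dye. Compound was added after a 10 s baseline and read kinetically for 180 s; EC80 dopamine was then added and calcium flux followed another 180 s.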
DRD3 antagonist: qHTS of D3 Dopamine Receptor Antagonist: qHTS. D3R cells, DiscoveRx beta-arrestin luminescence, antagonist mode; stronger effect = lower value. max response, negative = inhibition, %. 360,000 tested, 2.5% active; in the data active means max response below about -50%; inconclusive means no clear call, values can overlap the other calls
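Cells plated overnight at 1500 cells/well, then exposed to library compounds with dopamine controls for 90 minutes at 37 degrees C. DiscoveRx reagent added for 30–60 minutes at room temperature; luminescence read, quantitative HTS format.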
Large screens that a line does not name were inactive; ! = not confirmed by another sample. Only some compounds are listed: those with a hit (about 6% of all), similar ones and a draw of the others.

CCc1nc2cccnc2n1-c1ccc(CC(=O)Nc2ccc(C)cc2)cc1	none (no result: DRD3 antagonist)
COc1cccc(CNCCCSc2nnnn2C)c1	none (no result: DRD3 antagonist)
COc1cc(/C=C(\C#N)c2nc3c(s2)CCCC3)ccc1O	D1 agonist 60 (no result: DRD3 agonist, DRD3 antagonist)
CCOC(CNC(=O)c1ccc(N2CCc3ccccc32)c([N+](=O)[O-])c1)OCC	D1 antagonist -37, DRD3 antagonist -67
N#CC1=C(S)N=C(N)C(c2nc(-c3ccccc3)cs2)C12CCCCC2 (configuration not stated)	none
Cc1cccc(Cc2ccc(Cl)nn2)c1	D1 antagonist -38
O=C(CCS(=O)(=O)c1ccccc1F)Nc1ccc(N2CCN(Cc3ccccc3)CC2)cc1	D1 antagonist -39
O=C1CCN(CCc2ccccc2)CCN1[C@H](CSc1ccccc1)Cc1ccccc1	none
C=CCN1C(=O)/C(=C2/Sc3ccc(OC)cc3N2C)SC1=Nc1ccccc1	none
COC(=O)c1ccc(C)c(NS(=O)(=O)c2ccc(OC)c(OC)c2)c1	DRD3 antagonist -70.0
Cn1c(N)c(C(=O)COC(=O)/C=C/c2ccc(F)cc2)c(=O)n(C)c1=O	none
O=c1c2c([N+](=O)[O-])cc([N+](=O)[O-])cc2sn1Cc1ccccc1	D1 agonist 51, DRD3 antagonist inconclusive
Cc1ccc(S(=O)(=O)Nc2cc(=O)[nH]c(SCc3ccccc3Cl)n2)cc1	D1 antagonist -31.5
COC(=O)c1c(NC(=O)c2ccc(C)cc2)sc(Cc2ccccc2)c1C	DRD3 antagonist -65
COc1cccc(CNC(=O)CN2C(=O)N(c3cccc(Cl)c3)S(=O)(=O)c3ccccc32)c1OC	none (no result: DRD3 antagonist)
CC(=O)c1cccc(CN(C)CC2CCCN(CCc3ccccc3C)C2)c1 (configuration not stated)	D1 antagonist -66
CN1CCN(/N=C/c2nc(-c3ccc(Cl)cc3)n3ccccc23)CC1	D1 antagonist -61
O=C(NCC1CCCO1)C1CCCN(S(=O)(=O)c2ccc(F)cc2)C1 (configuration not stated)	none
Cc1cccc(CCNC(=O)C2CCCN(S(=O)(=O)c3ccc4c(c3)oc(=O)n4C)C2)c1 (configuration not stated)	D1 antagonist -50.2 (no result: DRD3 antagonist)
COc1ccc(CCNC(=O)C2(C)CCC(=O)N2Cc2ccc3c(c2)OCO3)cc1OC (configuration not stated)	none
CCOC(=O)c1c(NC(=O)C(C)Sc2cn(CCNC(=O)c3ccc(OC)cc3)c3ccccc23)sc2c1CCC2 (configuration not stated)	none (no result: DRD3 antagonist)
Clc1ccc(CN2CCC(c3ccccc3)CC2)cc1	DRD3 antagonist -131
Cc1ccc(SCCNS(=O)(=O)c2ccc3c(c2)OCCO3)cc1	D1 antagonist -33
CCOc1ccc(N2CC(O)(c3ccc(F)cc3)[N+]3=C2CCCC3)cc1 (configuration not stated)	D1 antagonist -44
Clc1cccc(CN2CCC(Cc3ccccc3)CC2)c1	DRD3 antagonist -78
Cc1ccc(-n2ncc3c(NCCCc4ccccc4)ncnc32)cc1C	none (no result: DRD3 antagonist)
Cc1nc2c(OCCOc3ccccc3)cccn2c1N(C)C(=O)CCC1CCCC1	none (no result: D1 PAM, D1 agonist, D1 antagonist)
Cc1ccc(NC(=O)CC2Sc3ccc(C(F)(F)F)cc3NC2=O)cc1 (configuration not stated)	none (no result: DRD3 antagonist)
CCC(C(=O)Nc1cc(-c2nc3cccnc3s2)ccc1C)c1ccccc1 (configuration not stated)	none (no result: DRD3 antagonist)
O=C(c1cc(-c2ccc(F)cc2)nc2ccccc12)N1CCN(C2CCS(=O)(=O)C2)CC1 (configuration not stated)	D1 antagonist -32.0
OC(CNC1Cc2ccccc2C1)COc1ccc(F)cc1 (configuration not stated)	DRD3 antagonist -64
NC(N)=Nc1nc(C2COc3ccccc3O2)cs1 (configuration not stated)	D1 antagonist -30.6
CC(COc1ccccc1)N1CCC(CO)(CCc2ccccc2)CC1 (configuration not stated)	D1 agonist 35, DRD3 antagonist -62
O=[N+]([O-])c1ccccc1/C=N/N1CCN(Cc2ccccc2)CC1	DRD3 antagonist -67
CCCCNC(=S)NCC(c1ccccc1)c1c[nH]c2ccccc12 (configuration not stated)	none
Fc1cccc(CSc2ncnc3c2oc2ccccc23)c1	D1 antagonist -93
CCOC(=O)c1c(C)[nH]c(C)c1S(=O)(=O)N(C)CC(=O)Nc1ccc(C)cc1C	none (no result: DRD3 antagonist)
CCCNC(=O)c1ccccc1NC(=O)c1ccc(CSc2ccccc2)cc1	D1 agonist 39.5, D1 antagonist -45.5
COC(=O)c1c(C)oc2ccc(N(C(C)=O)S(=O)(=O)c3ccccc3)cc12	D1 antagonist -66
CC(C)CN1C(=O)C(=O)N(CC(=O)NCc2ccc3c(c2)OCO3)C1=O	DRD3 antagonist -52
CCN1CCN(c2csc3ccc(C)cc3c2=O)CC1	none (no result: DRD3 antagonist)
O=C(CCN1CCCCCC1)Nc1cccc(F)c1	DRD3 antagonist inconclusive
COc1ccc(CCN2CC(C(=O)OCC(=O)NC(Cc3ccccc3)C(C)=O)CC2=O)cc1OC (configuration not stated)	none (no result: D1 PAM, D1 agonist, D1 antagonist)
Fc1ccc(CSc2ncnc3c2oc2ccccc23)cc1	none
COc1ccccc1NS(=O)(=O)c1cc(C(=O)NCC(c2ccco2)N2CCCCC2)ccc1C (configuration not stated)	DRD3 antagonist inconclusive
Nc1n[nH]c2ccccc12	none
Cn1c(SCc2ccc(Br)cc2)nnc1-c1cccs1	none
CCOc1ccc(OCC(=O)Nc2ccc(S(N)(=O)=O)cc2)cc1	D1 antagonist -34
O=C(C1=C[C@@H](c2ccccc2)C[C@@H](OCc2ccc(CO)cc2)O1)N1CCN(Cc2ccc3c(c2)OCO3)CC1	DRD3 antagonist inconclusive
CCc1ccccc1NC(=O)CN(c1ccccc1)S(=O)(=O)c1ccsc1C(=O)OC	none (no result: DRD3 antagonist)
COc1ccc(CCNC(=O)CSc2n[nH]c(-c3ccccc3Cl)n2)cc1OC	none (no result: DRD3 antagonist)
CC(C)Oc1cccc(C2CC(=O)Nc3cc4c(cc32)OCO4)c1 (configuration not stated)	D1 agonist 68, D1 antagonist -32 (no result: DRD3 antagonist)
COC(=O)c1[nH]c2ccc(Cl)cc2c1NC(=O)CCN1CCOCC1	D1 antagonist -37.8
CC1(C)CC(=O)C(N=Nc2ccc(Cl)cc2)=C(O)C1	none
Oc1cccnc1CN1CCCCC1	none (no result: D1 PAM, D1 agonist, D1 antagonist)
CCOCCc1nnc(NC(=O)Cc2c(F)cccc2Cl)s1	DRD3 agonist 34.7
O=C(C1=C[C@H](c2ccccc2)C[C@H](OCc2ccc(CO)cc2)O1)N1CCN(Cc2ccccc2)CC1	DRD3 antagonist -50.2
Cc1oc(-c2cccs2)nc1CN1CC[C@@](O)(c2ccccc2)[C@H]2CCCC[C@@H]21	DRD3 antagonist inconclusive
COc1ccc(Cl)cc1NC(=O)NCCn1c(=O)oc2ccc(C)cc21	none (no result: DRD3 antagonist)
